Measurements from PubChem BioAssay.
Active and inactive are the calls of the source.

Tested on: not listed separately
Experiment: MM1S myeloma cell viability, profiling panel, resazurin fluorescence, basal, 24 h, PK04 Diversity Set (AID 1174);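 further: MM1S multiple myeloma cell line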
Settings: higher = more signal, called active from +8 up or from −8 down
Further: test concentration not given here.

SMILES	z-score
COc1ccc(CCNC(=O)[C@@H]2c3ccccc3C(=O)N(c3ccc(C)cn3)[C@H]2c2ccc(CO)cc2)cc1	-0.806 (inactive)
CC1CC/C=C\[C@H]2OC34C=CCN(Cn5nnc6ccccc65)C(=O)[C@H]3N(CCO)C(=O)[C@@H]4C2C(=O)O1 (stereo partly drawn)	0.869 (inactive)
C[N+](C)(C)CCCCCCNC(=O)[C@@H]1C[C@@H]2C(=O)N3CCC[C@H]3C(=O)N2[C@@H]1c1cccc(OCCO)c1	0.984 (inactive)
CN1C(=O)[C@@]2(CCC(=O)OC(C)(C)C)N=C(c3ccc(OCCCO)cc3)O[C@H]2c2ccccc21	-1.82 (inactive)
COCC1=C2[C@@H](CCc3ccccc3)OB(O)C[C@@H]2n2c(=O)n(-c3ccccc3)c(=O)n2C1	-0.177 (inactive)
CCCCC(=C=CC[C@H](O)c1ccccc1OCCO)C[C@H](O)COCc1ccccc1	-0.505 (inactive)
COCCOC(=O)N1C(=O)[C@@]2(c3cc(C#CCNC(N)=O)ccc31)[C@H](c1ccc(O)cc1)N1[C@H](c3ccccc3)[C@H](c3ccccc3)OC(=O)[C@H]1[C@@H]2C(=O)N1CCCCCCC1	-0.172 (inactive)
CC(C)NC(=O)[C@@H]1c2ccccc2C(=O)N(CC23CC4CC(CC(C4)C2)C3)[C@H]1c1ccc(CO)cc1	0.955 (inactive)
CCCC[C@@H]1C[C@H]1[C@@H](NS(=O)(=O)c1cccc2cccnc12)c1ccc(-c2ccccc2)cc1	-0.251 (inactive)
CC(C)N1CC=CC23O[C@@H]4C=CCCOC(=O)C4[C@H]2C(=O)N(CCCCCCO)[C@@H]3C1=O (stereo partly drawn)	0.98 (inactive)
CC(C)=C1C(=O)C(c2ccccc2)=C2CN3C(=O)N(CCc4ccccc4)C(=O)[C@]3(Cc3ccc(F)cc3)[C@H]21	-1.53 (inactive)
CO[C@H]1O[C@H](CO)[C@@H](OC(=O)Nc2ccc(C#N)cc2)[C@H](OC(=O)c2cc3ccccc3[nH]2)[C@H]1OC(=O)c1cc2ccccc2[nH]1	-1.76 (inactive)
[N-]=[N+]=NCc1ccccc1[C@@H]1OC(c2ccc(OCCCO)cc2)=N[C@]1(Cc1ccccc1)C(=O)N1CCOCC1	-1.15 (inactive)
CC(C)c1ccc(NN2C(C(O)c3ccc4c(c3)OCO4)C=CC3C(=O)N(c4ccccc4)C(=O)C32)cc1 (stereo not drawn)	-0.165 (inactive)
COCC(=C=CC[C@@H](O)c1ccccc1OCCO)CCO	0.599 (inactive)
CC(C)OC(=O)C=C1C[C@@H](c2ccc(C#N)cc2)O[C@@H](c2ccc(C#N)cc2)O1	-0.793 (inactive)
CC(C)(C)N1CC=CC23O[C@@H]4C=CCCOC(=O)C4[C@H]2C(=O)N(CCCCCO)[C@@H]3C1=O (stereo partly drawn)	0.287 (inactive)

Target: Dihydroorotate dehydrogenase (quinone), mitochondrial (Plasmodium falciparum (isolate 3D7)) (UniProt Q08210)
Experiment: PfDHODH enzyme inhibitors, primary screen, biochemical, C-terminal His tag, absorbance 600 nm (AID 1175);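 further: recombinant parasite enzyme with a five histidine tag at its C terminus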
Settings: DCIP absorbance 600 nm, higher = more signal, called active from +8 up or from −8 down

Dihydroorotate dehydrogenase (quinone), mitochondrial (Plasmodium falciparum (isolate 3D7)), sequence (Q08210 whole entry, looked up): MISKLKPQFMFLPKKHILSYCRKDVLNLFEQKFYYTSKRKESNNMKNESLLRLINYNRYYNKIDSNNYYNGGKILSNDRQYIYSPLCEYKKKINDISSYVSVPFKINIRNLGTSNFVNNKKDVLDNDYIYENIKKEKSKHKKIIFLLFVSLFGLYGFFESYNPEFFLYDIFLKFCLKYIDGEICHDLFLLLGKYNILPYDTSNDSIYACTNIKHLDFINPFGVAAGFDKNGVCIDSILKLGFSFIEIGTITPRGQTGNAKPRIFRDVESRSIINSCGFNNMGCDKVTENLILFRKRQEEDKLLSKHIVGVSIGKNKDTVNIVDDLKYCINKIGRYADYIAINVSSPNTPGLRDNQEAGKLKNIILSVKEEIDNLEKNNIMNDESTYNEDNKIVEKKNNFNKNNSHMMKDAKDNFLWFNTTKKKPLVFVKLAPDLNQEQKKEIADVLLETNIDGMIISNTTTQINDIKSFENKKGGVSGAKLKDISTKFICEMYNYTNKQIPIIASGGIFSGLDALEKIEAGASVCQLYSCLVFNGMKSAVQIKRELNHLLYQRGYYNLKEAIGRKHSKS

SMILES	composite z-score
CN(C)CCCNC(=O)[C@@H]1c2ccccc2C(=O)N(Cc2ccccc2)[C@H]1c1ccc(CO)cc1	-0.303 (inactive)
COc1ccc([Si](C)(C)[C@H]2[C@H](CC(=O)N3CCC[C@H]3CO)O[C@@]3(C(=O)N(Cc4cccc(N5C(=O)COc6ccccc65)c4)c4ccccc43)[C@@H]2C)cc1	-3.33 (inactive)
C=CC[C@]1(C(=O)NCc2ccccc2)N=C(c2ccc(OCCCO)cc2)O[C@H]1c1ccccc1	-0.649 (inactive)
COC(=O)[C@@]1(Cc2ccc(F)cc2)[C@H]2c3cc(C(=O)N(C)C)n(Cc4ccc(OC)c(OC)c4)c3C[C@H]2CN1C(=O)c1ccccc1	-3.71 (inactive)
O=C(CS)NCCCCCNC(=O)[C@H]1C[C@H]2C(=O)N3CCC[C@H]3C(=O)N2[C@H]1c1cccc(OCCO)c1	0.274 (inactive)
Cn1cccc1C(O)C1C=CC2C(=O)NC(=O)C2N1Nc1ccccn1 (stereo not drawn)	1.21 (inactive)
O=C1O[C@@H](c2ccccc2)[C@@H](c2ccccc2)N2[C@@H](c3ccc(OCCO)cc3)[C@]3(C(=O)Nc4ccccc43)[C@@H](C(=O)N3CCN(c4ncccn4)CC3)[C@H]12	-2.37 (inactive)
COC(=O)c1c(CC[C@@H](CO)NC(=O)N[C@H](Cc2ccccc2)Cn2cc(-c3ccccc3N)nn2)oc(C(C)=O)c1C(=O)OC	-0.433 (inactive)
COC(=O)[C@@H]1N=C(c2ccc(OCCCO)cc2)O[C@@H]1c1ccccc1N=[N+]=[N-]	0.458 (inactive)
CCOC(=O)C1=CC[C@H]2C(=O)N(CC)C(=O)[C@@H]12	0.467 (inactive)
C=C(/C(=C/C[C@H](OC(C)=O)c1ccc(OCCO)cc1)c1cnc2ccccc2c1)C(C)C	-5.53 (inactive)
N#Cc1ccc(NN2C(C(O)c3cc(C(F)(F)F)cc(C(F)(F)F)c3)C=CC3C(=O)N(c4ccccc4)C(=O)C32)cc1 (stereo not drawn)	0.678 (inactive)
COCCOC(=O)N1C(=O)[C@@]2(c3cc(C#CCNC(N)=O)ccc31)[C@H](c1ccccc1OCCO)N1[C@H](c3ccccc3)[C@H](c3ccccc3)OC(=O)[C@H]1[C@@H]2C(=O)N1CCN(c2ncccn2)CC1	-1.48 (inactive)
CC(C)[Si]1(C(C)C)O[C@@H](c2ccccc2)c2cc(C3CC3)nc(-c3ccccc3)c21	0.45 (inactive)
COc1ccc([Si](C)(C)[C@@H]2[C@@H](CC(=O)N3CCC[C@H]3CO)O[C@]3(C(=O)N(Cc4cccc(N5CCC5=O)c4)c4ccccc43)[C@H]2C)cc1	-3.15 (inactive)
CN(C)c1ccc(C(O)C2C=CC3C(=O)N(c4ccccc4)C(=O)C3N2Nc2ccccc2F)cc1 (stereo not drawn)	1.03 (inactive)
CCCCCN1CC=CC23O[C@@H]4C=CCOC(=O)[C@@H]4[C@H]2C(=O)N(CCCCCCO)[C@@H]3C1=O (stereo partly drawn)	-0.473 (inactive)
CC(C)(C)OC(=O)CC[C@]1(C(N)=O)COC(c2ccc(OCCCO)cc2)=N1	0.0996 (inactive)

SMILES	composite z-score
CC(C)(C)OC(=O)CC[C@]1(C(=O)NCc2ccccc2)N=C(c2ccc(OCCCO)cc2)O[C@H]1c1ccccc1	0.218 (inactive)
COc1ccc(CCNC(=O)[C@@H]2c3ccccc3C(=O)N(c3ccc(C)cn3)[C@H]2c2ccc(CO)cc2)cc1	-0.204 (inactive)
CC1CC/C=C\[C@H]2OC34C=CCN(Cn5nnc6ccccc65)C(=O)[C@H]3N(CCO)C(=O)[C@@H]4C2C(=O)O1 (stereo partly drawn)	-0.895 (inactive)
C[N+](C)(C)CCCCCCNC(=O)[C@@H]1C[C@@H]2C(=O)N3CCC[C@H]3C(=O)N2[C@@H]1c1cccc(OCCO)c1	-1.83 (inactive)
CN1C(=O)[C@@]2(CCC(=O)OC(C)(C)C)N=C(c3ccc(OCCCO)cc3)O[C@H]2c2ccccc21	-0.281 (inactive)
COCC1=C2[C@@H](CCc3ccccc3)OB(O)C[C@@H]2n2c(=O)n(-c3ccccc3)c(=O)n2C1	0.653 (inactive)
CCCCC(=C=CC[C@H](O)c1ccccc1OCCO)C[C@H](O)COCc1ccccc1	-2.89 (inactive)
COCCOC(=O)N1C(=O)[C@@]2(c3cc(C#CCNC(N)=O)ccc31)[C@H](c1ccc(O)cc1)N1[C@H](c3ccccc3)[C@H](c3ccccc3)OC(=O)[C@H]1[C@@H]2C(=O)N1CCCCCCC1	0.0489 (inactive)
CC(C)NC(=O)[C@@H]1c2ccccc2C(=O)N(CC23CC4CC(CC(C4)C2)C3)[C@H]1c1ccc(CO)cc1	0.61 (inactive)
CCCC[C@@H]1C[C@H]1[C@@H](NS(=O)(=O)c1cccc2cccnc12)c1ccc(-c2ccccc2)cc1	-0.151 (inactive)
CC(C)N1CC=CC23O[C@@H]4C=CCCOC(=O)C4[C@H]2C(=O)N(CCCCCCO)[C@@H]3C1=O (stereo partly drawn)	-0.0439 (inactive)
CC(C)=C1C(=O)C(c2ccccc2)=C2CN3C(=O)N(CCc4ccccc4)C(=O)[C@]3(Cc3ccc(F)cc3)[C@H]21	-0.0278 (inactive)
CO[C@H]1O[C@H](CO)[C@@H](OC(=O)Nc2ccc(C#N)cc2)[C@H](OC(=O)c2cc3ccccc3[nH]2)[C@H]1OC(=O)c1cc2ccccc2[nH]1	-1.68 (inactive)
[N-]=[N+]=NCc1ccccc1[C@@H]1OC(c2ccc(OCCCO)cc2)=N[C@]1(Cc1ccccc1)C(=O)N1CCOCC1	-0.0859 (inactive)
CC(C)c1ccc(NN2C(C(O)c3ccc4c(c3)OCO4)C=CC3C(=O)N(c4ccccc4)C(=O)C32)cc1 (stereo not drawn)	-0.0797 (inactive)
COCC(=C=CC[C@@H](O)c1ccccc1OCCO)CCO	-1.59 (inactive)
CC(C)OC(=O)C=C1C[C@@H](c2ccc(C#N)cc2)O[C@@H](c2ccc(C#N)cc2)O1	0.382 (inactive)
CC(C)(C)N1CC=CC23O[C@@H]4C=CCCOC(=O)C4[C@H]2C(=O)N(CCCCCO)[C@@H]3C1=O (stereo partly drawn)	-0.16 (inactive)
